Screening results (PubChem)
A selection: hits, their analogues and other compounds. The true share with any hit is near 27%.
sEH inhibitor = blocks human soluble epoxide hydrolase activity | P34913 | recombinant human sEH enzymatic activity assay | inhibition, % at 2 µM | hit rate 0.34% among 91,000; in the data active = inhibition above about 80%
CYP2C9 inhib = blocks human cytochrome P450 2C9; inhibition, % at 5 µM; AID 777; P11712; hit rate 20% among 96,000; CYP2C9 Supersomes, luciferin-H conversion, luminescence;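 active = blocking of liver enzyme CYP2C9 beyond about 50% at 5 µM, limit read from the data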
CYP2C19 inh = blocks human cytochrome P450 2C19. P33261. CYP2C19 Supersomes, luciferin-H EGE luminescence, 30 min. inhibition, % at 5 µM. hit rate 21% among 96,000. AID 778;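 active = CYP2C19 inhibition above a set limit at 5 µM in the primary screen, cut at about 50% in these data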;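 also: plate controls were negative control wells for no effect and 2.5 mM tranylcypromine positive control for full effect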
Target sequence (P33261 whole entry, looked up): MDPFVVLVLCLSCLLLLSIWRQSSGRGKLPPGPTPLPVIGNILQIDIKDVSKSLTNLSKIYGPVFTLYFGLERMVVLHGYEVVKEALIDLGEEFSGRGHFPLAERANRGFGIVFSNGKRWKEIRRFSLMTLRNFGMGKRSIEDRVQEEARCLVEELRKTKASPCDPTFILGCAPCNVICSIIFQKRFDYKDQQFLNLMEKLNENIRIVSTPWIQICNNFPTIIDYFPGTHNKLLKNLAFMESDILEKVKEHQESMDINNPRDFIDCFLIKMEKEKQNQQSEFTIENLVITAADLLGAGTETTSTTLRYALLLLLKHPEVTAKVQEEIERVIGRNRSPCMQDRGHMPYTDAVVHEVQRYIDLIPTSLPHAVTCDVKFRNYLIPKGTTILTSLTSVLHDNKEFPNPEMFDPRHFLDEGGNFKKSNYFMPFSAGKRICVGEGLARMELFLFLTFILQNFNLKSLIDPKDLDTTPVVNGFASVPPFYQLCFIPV
sEH act = soluble epoxide hydrolase (human) activation; P34913; purified human sEH enzymatic activity, activator screen; activation, % at 2 µM; hit rate 0.04% among 91,000; AID 717; in the data active = activation above about 37%
CYP2C9 activ = CYP2C9 (human) activation | P11712 | recombinant CYP2C9, luciferin-H conversion, luminescence; hits give high values; factor 1 = untreated enzyme, 0 = blocked | hit rate 1.4% among 96,000 | activation factor at 5 µM;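 active = activation factor of 2 or more for CYP2C9 at a 5 µM dose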;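 also: 0 = sulfaphenazole-blocked wells and 1 = vehicle-only wells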
CYP2C19 act = increases human CYP2C19 enzyme activity; P33261; recombinant CYP2C19, luciferin-H EGE luminescence; hits give high values; 0 = fully inhibited enzyme, 1 = untreated enzyme; activation factor at 5 µM; 96,000 tested, under 10 active;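 active = activation factor of at least 2 at 5 µM in the primary screen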;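 also: 0 = wells with 2.5 mM tranylcypromine and 1 = vehicle-only wells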
The depositor's hits bear a star.

Screening CCOC(=O)C1C(C#N)=C(N)OC(C)=C1c1ccncc1 (stereo not drawn) returned sEH inhibitor -6, CYP2C9 inhib 90*, CYP2C19 inh 80*, sEH act 9, CYP2C9 activ 0.1 and CYP2C19 act 0.2.
`O=C(c1ccco1)N1CCN(C(c2cccs2)c2nnnn2C2CCCC2)CC1` (stereo not drawn) gave sEH inhibitor 4, CYP2C9 inhib 68*, CYP2C19 inh 55*, sEH act 0, CYP2C9 activ 0.3 and CYP2C19 act 0.5.
Screening CCCC(=O)n1nc(-c2ccc(OC)cc2)nc1N returned sEH inhibitor -12, CYP2C9 inhib -1, CYP2C19 inh 53*, sEH act 10, CYP2C9 activ 1 and CYP2C19 act 0.5.
For COc1ccccc1NCCC(=O)OCC(=O)Nc1ccc(Cl)cn1 the results were CYP2C9 inhib 47, CYP2C19 inh 80*, CYP2C9 activ 0.5 and CYP2C19 act 0.2.
For CSc1nc(NCc2ccco2)c2ccccc2n1 the results were sEH inhibitor -2, CYP2C9 inhib 64*, CYP2C19 inh 64*, sEH act 0, CYP2C9 activ 0.4 and CYP2C19 act 0.4.
`O=C(c1cccs1)N1CCC(c2nc(-c3ccc(S(=O)(=O)N4CCOCC4)cc3)no2)CC1` gave sEH inhibitor -8, CYP2C9 inhib 62*, CYP2C19 inh 18, sEH act 10, CYP2C9 activ 0.4 and CYP2C19 act 0.8.
Screening Cc1nc(N2CCC3(CC2)OCCO3)c2nnn(Cc3ccccc3F)c2n1 returned sEH inhibitor -10, CYP2C9 inhib 75*, CYP2C19 inh 69*, sEH act 11, CYP2C9 activ 0.2 and CYP2C19 act 0.3.
Screening CN(C)Cc1c(O)ccc2c3c(c(=O)oc12)CCCCC3 returned sEH inhibitor -18, CYP2C9 inhib -17, CYP2C19 inh 0, sEH act 18, CYP2C9 activ 1.2 and CYP2C19 act 1.
For OCCNCCOc1ccccc1-c1ccccc1 the results were sEH inhibitor -3, CYP2C9 inhib 38, CYP2C19 inh -6, sEH act 6, CYP2C9 activ 0.6 and CYP2C19 act 1.1.
`CCCCCOc1ccc(CSc2ncn[nH]2)cc1` gave sEH inhibitor 9 and sEH act -9.
Screening Cc1ccc(C)c(C(=O)CSc2n[nH]c(C)n2)c1 returned sEH inhibitor 0, CYP2C9 inhib 14, CYP2C19 inh 57*, sEH act 0, CYP2C9 activ 0.9 and CYP2C19 act 0.4.
CCn1c(SCC(=O)NCc2cccs2)nnc1-c1ccncc1 was read as sEH inhibitor 11, CYP2C9 inhib 18, CYP2C19 inh 44, sEH act -11, CYP2C9 activ 0.8 and CYP2C19 act 0.6.
For COc1ccccc1NC(=O)CS(=O)(=O)c1cccc2nsnc12 the results were sEH inhibitor 6, CYP2C9 inhib -154, CYP2C19 inh 40, sEH act -3, CYP2C9 activ 2.5* and CYP2C19 act 0.6.
For Cc1cc([N+](=O)[O-])nn1Cc1c(F)c(F)c(F)c(F)c1F the results were sEH inhibitor -1, CYP2C9 inhib 27, CYP2C19 inh 39, sEH act 5, CYP2C9 activ 0.7 and CYP2C19 act 0.6.
For Cc1cc(NC(=O)CCOc2ccccc2)no1 the results were sEH inhibitor 4, CYP2C9 inhib 18, CYP2C19 inh 26, sEH act 0, CYP2C9 activ 0.8 and CYP2C19 act 0.7.
COC(=O)c1cc(Br)c(=O)n(CCc2ccccc2)c1 was read as sEH inhibitor 1, CYP2C9 inhib 14, CYP2C19 inh 62*, sEH act 1, CYP2C9 activ 0.9 and CYP2C19 act 0.4.
COCCN1C=C(C(=O)OC)C(c2ccc3c(c2)OCO3)C(C(=O)OC)=C1 was read as CYP2C9 inhib 70*, CYP2C19 inh 74*, CYP2C9 activ 0.3 and CYP2C19 act 0.3.
`CCc1nn(CC(=O)NCCCN2CCc3ccccc3C2)c(=O)c2cc3sccc3n12` gave sEH inhibitor -8, CYP2C9 inhib -8, CYP2C19 inh 1, sEH act 7, CYP2C9 activ 1.1 and CYP2C19 act 1.
`CN(Cc1nc(-c2ccncc2)no1)S(=O)(=O)c1ccc(Br)cc1` gave sEH inhibitor -3, CYP2C9 inhib 93*, CYP2C19 inh 89*, sEH act 1, CYP2C9 activ 0.1 and CYP2C19 act 0.1.
